Source: PubChem BioAssay (several laboratories)
ALR inh: blocks human ALR sulfhydryl oxidase activity. inhibition, % (concentration not given with the values). hit rate 3.8% among 290,000. purified ALR, DTT oxidation, H2O2 HRP-luminol luminescence;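 active = mean replicate inhibition above about 79%, with every replicate also reaching it, limit read from the data; inconclusive = only one of the two criteria met; inactive = mean below limit and not every replicate reaching it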
NRP1-CendR mod: alters CendR peptide binding to human NRP-1; O14786; FAM-RPARPAR peptide binding to NRP-1, fluorescence polarization; inhibition, % at 25 µM; hit rate 0.85% among 360,000; AID 602438;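 active = inhibition or corrected inhibition above about 18%, plus a signal ratio from 0.5 to 1.5, limit read from the data, passing the limit was not always enough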
ERp5 inh: inhibitors of human ERp5; AID 651711; ERp5 insulin aggregation, absorbance 650 nm, 90 min; Q15084; hit rate 0.05% among 350,000; inhibition, % at 9.99 µM;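 active = mean replicate inhibition above about 25%, with every replicate also reaching it, limit read from the data, passing the limit was not always enough; inconclusive = only one of those two criteria met; inactive = neither criterion met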
ARNT-TACC3 inh: disrupts binding between human ARNT and TACC3 | AlphaScreen His-ARNT PAS-B/GST-TACC3 binding, luminescence; TACC3 fragment carries E629A point mutation | AID 623870 | hit rate 0.66% among 390,000 | inhibition, % at 9.99 µM;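 active = mean inhibition of replicates at least 50% and at least half of replicates each reaching 50%; inconclusive = half or more replicates reach 50% but mean below 50%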;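 also: 0% = complete ARNT plus TACC3 wells and 100% = ARNT alone without TACC3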
PDI turbidity: PDI (human) enzyme inhibition | P07237 | PDI insulin aggregation turbidity, A650, 90 min | inhibition, % at 10 µM | hit rate 0.052% among 350,000 | AID 588391;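 active = mean inhibition across replicates of 30% or more, whatever share of single replicates reach that level; inconclusive = mean inhibition below 30% while every single replicate reaches 30%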
Target sequence (P07237 whole entry, looked up): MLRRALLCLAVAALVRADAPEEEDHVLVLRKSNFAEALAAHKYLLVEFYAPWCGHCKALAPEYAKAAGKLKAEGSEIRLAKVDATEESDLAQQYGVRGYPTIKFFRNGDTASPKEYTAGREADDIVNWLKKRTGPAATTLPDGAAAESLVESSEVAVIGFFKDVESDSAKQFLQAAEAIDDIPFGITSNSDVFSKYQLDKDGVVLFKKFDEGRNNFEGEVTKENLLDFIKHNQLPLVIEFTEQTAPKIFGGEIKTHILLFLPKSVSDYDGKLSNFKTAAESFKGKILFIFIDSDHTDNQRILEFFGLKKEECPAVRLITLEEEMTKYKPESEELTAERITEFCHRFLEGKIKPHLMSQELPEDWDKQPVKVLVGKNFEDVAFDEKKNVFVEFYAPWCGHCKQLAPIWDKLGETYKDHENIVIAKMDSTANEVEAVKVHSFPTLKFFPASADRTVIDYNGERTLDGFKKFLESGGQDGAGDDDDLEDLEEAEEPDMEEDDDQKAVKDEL
PglD inh: blocks C. jejuni PglD acetyltransferase activity. purified PglD enzyme, DTNB colorimetric CoA detection. inhibition, % at 12.5 µM. hit rate 0.098% among 360,000; in the data active = inhibition above about 16%, passing the limit was not always enough; inconclusive = no clear call, values can overlap the other calls
Numbers without * were called inactive; ? = inconclusive; · = no result given. Only a selection was taken, and hits are over-represented in it overall.

SMILES	ALR inh	NRP1-CendR mod	ERp5 inh	ARNT-TACC3 inh	PDI turbidity	PglD inh
Cc1oc(-c2ccc(Cl)cc2)nc1CSCC(=O)NC1CCN(Cc2ccccc2)CC1	98*	-2	2	7	5	-4
O=C(C[C@H]1CC[C@H]2[C@@H](COC[C@@H](O)CN2Cc2nccs2)O1)NCc1ccccc1	·	·	-1	-3	·	-2
Cc1ccc2nc(CCc3ccc(N)cc3)[nH]c2c1	99*	-11	2	1	12	1
COC(=O)C[C@H]1CC[C@@H]2[C@@H](COc3ccc(NC(=O)c4cccc(Cl)c4)cc3C(=O)N2C)O1	·	·	5	-5	·	0
COc1cc(C2N(c3ccccc3)CCN2c2ccccc2)ccc1OC(C)=O	94*	3	·	-3	-3	-1
O=C(C[C@H]1C[C@@H]2c3cc(NC(=O)Nc4ccccc4F)ccc3O[C@@H]2[C@@H](CO)O1)NC1CCCCC1	·	·	6	-1	·	-2
C[C@H](CO)N1C[C@H](C)[C@@H](CN(C)Cc2ccc(Cl)c(Cl)c2)Oc2c(NC(=O)c3cnccn3)cccc2C1=O	·	·	-4	·	·	-3
COc1ccccc1C(=O)N/C(=C\c1cn(S(=O)(=O)N(C)C)c2ccccc12)C(=O)NCCCN1CCOCC1	0	44*	1	-3	-4	-5
COc1cc(-n2c(-c3ccccc3)n[nH]c2=S)c(OC)cc1Cl	79*	3	3	-2	-7	·
CC(=O)c1cccc(Nc2c3c(nc4ccccc24)CCC3)c1	1	-1	1	-5	-85	6
CC(C)NC(=O)N1[C@H](CO)[C@@H](c2ccccc2)C12CN(Cc1ccccc1)C2	·	·	1	·	·	·
CC1CC(C)CN(C(=O)CSc2nnc(N)s2)C1 (stereo unspecified)	95*	14	2	0	0	2
Cc1ccc(S(=O)(=O)N(C)C[C@@H]2Oc3c(NS(C)(=O)=O)cccc3C(=O)N([C@H](C)CO)C[C@H]2C)cc1	·	·	-1	-5	·	-4
O=C(CSCCc1ccccn1)Nc1cccnc1Cl	8	-16	·	-3	3	4
COc1cccc(S(=O)(=O)Nc2ccc3c(c2)C(=O)N(C)[C@@H]2CC[C@H](CC(=O)O)O[C@@H]2CO3)c1	·	·	·	-10	·	4
Cc1noc(C)c1S(=O)(=O)Nc1ccc2c(c1)C(=O)N([C@H](C)CO)C[C@H](C)[C@H](CN(C)S(=O)(=O)c1cccs1)OCCCC[C@@H](C)O2	·	·	·	-3	·	-3
CCc1cc(=O)[nH]c(SCc2cccnc2)n1	98*	12	·	-6	-5	2
Cc1ccc(Cl)cc1C1=CC(=O)C[C@H](c2ccc(F)cc2)C1	-1	27*	6	-3	-4	-4
CN1CCN(S(=O)(=O)c2ccc(N)cc2)CC1	96*	4	3	-8	-3	-3
O=c1[nH]c(=O)n(C2OC(CO)C(O)C2O)c2c1CCCC2 (stereo unspecified)	·	23*	16	·	·	·
COc1ccc(/C=N/NC(=O)C(=O)Nc2ccccn2)cc1OC	·	2	·	0	-1	1
CC(=O)N(C)Cc1ccc(C(=O)CSc2nnc(C3CC3)n2C2CC2)cc1	46	12	-5	2	-5	-2
O=C(Cc1ccccc1)N1CCN=C1SCc1cccc([N+](=O)[O-])c1	98*	-7	0	3	4	·
C[C@H]1CCCCO[C@H](CN(C)C(=O)Nc2cccc3ccccc23)[C@@H](C)CN([C@@H](C)CO)C(=O)c2cc(NC(=O)c3ccncc3)ccc2O1	·	·	19	2	·	4
Cc1cc(-c2c(C)[nH]n(-c3ccccc3)c2=O)n(-c2ccccc2)n1	70	7	·	5	-5	4
SMILES	ALR inh	NRP1-CendR mod	ERp5 inh	ARNT-TACC3 inh	PDI turbidity	PglD inh
C[C@H](CO)N1C[C@H](C)[C@@H](CN(C)C(=O)NC2CCCC2)Oc2ncc(-c3ccccc3)cc2C1=O	·	·	-6	-7	·	-1
CS(=O)(=O)N1CCN=C1SCc1cccc(F)c1	81*	6	2	-3	7	-1
Nc1ccc2nc(SCC(=O)N3CCN(c4ccccc4)CC3)sc2c1	·	-4	-3	3	-4	·
CC(=O)Nc1ccc(/C=N/NC(=O)CCN2CCN(c3ccccc3)CC2)cc1	5	5	-10	14	-2	·
CCOC(=O)N1CCN(c2cc3[nH]c(=S)[nH]c3cc2F)CC1	90*	0	·	1	7	5
COc1ccc(/C=N/N=C2/NC(=O)C(CC(=O)O)S2)cc1OCc1ccccc1Cl (stereo unspecified)	92*	-16	·	3	-1	-24
COCC(=O)N/N=C\c1ccccc1OC/C=C/c1ccccc1	3	-8	1	6	-3	-5
Cc1oc(C(=O)O)cc1CSCc1ccoc1C(=O)O	12	1	·	-2	-9	0
CC(=O)N(C)C[C@@H]1Oc2cc(-c3cccc(C#N)c3)ccc2S(=O)(=O)N([C@H](C)CO)C[C@@H]1C	·	·	-1	3	·	1
O=C(N/C(=C/c1ccco1)C(=O)N1CCCCCC1)c1cccs1	97*	-46	·	21	-6	7
Oc1ccc(/C=C/c2nc(-c3ccccc3O)n(-c3ccccc3)n2)cc1	65	-13	·	4	48*	0
Cc1ccccc1OCC(=O)N/N=C/c1cccc2cccnc12	-2	9	0	65*	9	5
Cc1noc(C)c1CSCC(=O)Nc1nc2ccc(S(C)(=O)=O)cc2s1	97*	2	-1	-10	8	-5
CCN(CC)c1ccc(/C=N/NC(=O)CNC(=O)c2ccc3c(c2)OCCO3)cc1	87*	-1	3	·	-3	1
CC(C)NC(=O)N(C)C[C@H]1Oc2ncc(-c3ccccc3F)cc2C(=O)N([C@H](C)CO)C[C@@H]1C	·	·	1	-5	·	-1
COc1cc(C(C[N+](=O)[O-])c2c(C)cc3ccccn23)ccc1O (stereo unspecified)	24	-1	-3	10	20	0
O=C(Oc1ccc(/C=N/O)cc1)c1ccccc1	89*	16	·	·	-3	-7
Cc1nc(-c2ccc(NC(=O)C3CC3)cc2)cs1	67	4	0	-5	-2	-1
Cc1ccccc1C(=O)Oc1cc(N)n(S(C)(=O)=O)n1	7	18*	-5	2	-3	·
CC(C)(C)NC(=O)C(c1ccc(O)cc1)N(C(=O)CCC(=O)Nc1nccs1)c1ccccc1F (stereo unspecified)	-6	29*	-5	5	-4	·
C=CCNC(=O)c1onc(CSc2ccc(C)c(C)c2)c1C(=O)O	98*	-8	-4	-16	3	8
O=C(CSc1c2c(nc3cc(Cl)ccc13)CCCC2)NCCCN1CCOCC1	97*	-9	-1	7	1	·
